Data reported in PubChem BioAssay AID540256 (National Center for Advancing Translational Sciences (NCATS), 2011).
The whole screen tested about 300,000 compounds, of which about 3,700 (1.2%) were called active. Where a call stands in place of a potency, no number is given. Inconclusive results (about 20%) are left out. Calls follow the shape of the full dose curve; tested in HEK293 cells. The full list was thinned out, with actives kept by preference.

Test: qHTS for Inhibitors of binding or entry into cells for Lassa Virus; also: nearly all actives have a fitted effect of over 50% in size
Details: Lassa virus pseudotype entry inhibition, cell reporter; series mostly up to 37.9 µM
Potency is read from the fitted curve at half-maximal effect.

Row | SMILES | Potency
1 | COc1ccc(-c2cc(-c3ccccc3)nc3c2COc2ccc(Cl)cc2-3)cc1 | inactive
2 | CC(C)CC1(C)NC(=O)N(CC(=O)Nc2ccc3c(c2)OCCO3)C1=O (configuration not stated) | inactive
3 | Cc1ccc(S(=O)(=O)N2CCC(=O)N([C@H](COCc3ccccc3)C(C)C)CC2)cc1 | inactive
4 | O=C(c1ccc(N2CCOCC2)c([N+](=O)[O-])c1)N1CCN(c2ccccc2F)CC1 | inactive
5 | Cc1ccc(S(=O)(=O)N/N=C(\c2ccccc2)C2CC2)cc1 | inactive
6 | CCOc1ccc(NC(=O)c2ncoc2-c2ccco2)cc1 | inactive
7 | O=C(/C=C/c1ccccc1)N1CCN(Cc2cc(=O)n3nc(-c4ccccc4F)sc3n2)CC1 | inactive
8 | Cc1cc(F)ccc1NC(=S)NCCc1ccccc1 | inactive
9 | CCOc1ccccc1NC(=S)C(=C([O-])c1ccc2c(c1)OCCO2)[n+]1ccc(CC)cc1 | inactive
10 | COc1cc(C(=O)CCc2ccc3c(c2)OCO3)cc(OC)c1OC | inactive
11 | Cc1ccc(SCCC(=O)OCC(=O)Nc2ncc(Cl)cc2Cl)cc1 | inactive
12 | CC(Nc1ccc([N+](=O)[O-])cc1[N+](=O)[O-])c1ccccc1 (configuration not stated) | inactive
13 | c1ccc(CCc2ccccn2)cc1 | inactive
14 | Cc1ccc(S(=O)(=O)N2CCC(C(=O)NCCC3=CCCCC3)CC2)cc1C | inactive
15 | CCC[C@@H]1C[C@@]1(CCC)[C@@H](NC(=O)c1ccccc1)c1ccc(C(=O)OC)cc1 | inactive
16 | Cc1ccccc1NC(=O)NNC(=O)OC(C)(C)C | inactive
17 | O=C(NCc1ccc(Cl)cc1)C(=O)NCC1CCCN1S(=O)(=O)c1cccs1 (configuration not stated) | inactive
18 | OC(CN=c1sc2ccccc2n1CC(O)COc1ccccc1)COc1ccccc1 (configuration not stated) | 20.6 µM (active)
19 | COc1ccc(C(CNC(=O)c2cc3c(s2)CCCC3)N2CCOCC2)cc1 (configuration not stated) | inactive
20 | CCc1cccc(NC(=O)CN(C)S(=O)(=O)c2ccc3[nH]c4c(c3c2)CCCC4)c1 | inactive
21 | Cc1cc(Br)ccc1NC(=S)NC1CCCC1 | inactive
22 | Cc1cc(C)c2nc3nc(C)cc(C)c3c(N)c2c1 | 12.6 µM (active)
23 | CCCCOc1ccc(-c2nnc(-c3ccco3)o2)cc1 | inactive
24 | O=C(CN1C(=O)NC2(CCCCC2)C1=O)NCCc1c[nH]c2ccccc12 | inactive
25 | O=c1c2c(nc3nc[nH]n13)CCC2 | inactive

Row | SMILES | Potency
26 | CCC(=O)c1ccc(OC(=O)/C=C/c2cc(OC)c(OC)c(OC)c2)cc1 | inactive
27 | COc1cccc(-c2nnc(NC(=O)c3ccc(S(=O)(=O)N(CC(C)C)CC(C)C)cc3)o2)c1 | 7.08 µM (active)
28 | COc1ccccc1CNC(=O)C(=O)NCC(c1ccco1)S(=O)(=O)c1ccc(F)cc1 (configuration not stated) | inactive
29 | OC(COc1ccccc1)Cn1cc(Br)cn1 (configuration not stated) | inactive
30 | COc1cc(C(=S)N2CCOCC2)cc(OC)c1OC(=O)c1ccc([N+](=O)[O-])cc1[N+](=O)[O-] | inactive
31 | NC(=O)C1CCN(C(=O)c2cccc(NC(=O)c3nsc4ccccc34)c2)CC1 | inactive
32 | CCOC(=O)N1CCN(C(=O)C(=O)Nc2sc3c(c2C#N)CC(C)(C)OC3)CC1 | inactive
33 | COC(=O)C(C)Sc1nc2c(c(=O)n(C)c(=O)n2C)n1Cc1cccc(C)c1 (configuration not stated) | inactive
34 | CC(C)[C@H]1COCCS(=O)(=O)N1Cc1ccccc1-c1cccc2c1sc1ccccc12 | inactive
35 | CCOc1ccc(C(=O)CCC(=O)Nc2ccncc2)cc1 | inactive
36 | COc1cc(/C=C2\SC(=S)N(Nc3ncc(C(F)(F)F)cc3Cl)C2=O)cc(OC)c1OC | inactive
37 | O=C(c1ccc(F)cc1)c1c[nH]c(C(=O)NCc2cccnc2)c1 | inactive
38 | COc1ccc(/C=C2/SC(=O)N(CCCCCC(=O)Nc3ccccc3C(=O)O)C2=S)cc1 | 11.2 µM (active)
39 | CCN(c1ccccc1)S(=O)(=O)c1ccc(C(=O)Nc2nccs2)cc1 | inactive
40 | CN(C)CCCn1c(N)c(C#N)c2nc(C#N)c(C#N)nc21 | 15.8 µM (active)
41 | OC(COc1ccccc1)CN1CCN(c2cccc(Cl)c2)CC1 (configuration not stated) | inactive
42 | COc1c(Cl)cc(Cl)cc1C(=O)Nc1cccc2cccnc12 | inactive
43 | O=C(c1ccccc1)C(Cn1cncn1)C(Sc1ccccc1)c1ccccc1 (configuration not stated) | 22.4 µM (active)
44 | Cc1cc(C(=O)COc2ccccc2[N+](=O)[O-])c(C)n1-c1cccc(S(=O)(=O)N2CCOCC2)c1 | 6.31 µM (active)
45 | C/C(=N\NC(=O)Cc1ccc(Cl)cc1)c1ccccn1 | 8.2 µM (active)
46 | CC(C)(C)C(=O)Nc1cccc(-c2ccc[nH]2)n1 | inactive
47 | Cc1cc(C)c(NC(=O)CN2C(=O)c3cccnc3Oc3ccc(Cl)cc32)c(C)c1 | inactive
48 | CC1=CC(C)(C)Nc2ccc(OC(=O)C(Cc3ccccc3)N3C(=O)C4CCCCC4C3=O)cc21 (configuration not stated) | 1.12 µM (active)
49 | CN(c1ccccc1)S(=O)(=O)c1ccc(Cl)c(C(=O)OCC(N)=O)c1 | inactive
50 | Cc1ccccc1CS(=O)(=O)CC1Nc2ccc(C(=O)NCc3ccc(Cl)cc3)cc2NC1=O (configuration not stated) | inactive

Row | SMILES | Potency
51 | Cc1nnc(SCC(=O)NCc2ccccc2)s1 | inactive
52 | C[C@]12CCC(=O)C=C1C=CC1C2CC[C@@]2(C)C1CC[C@@]21CCC(=O)O1 (some centres not stated) | inactive
53 | Cc1cc(C)cc(NC(=O)COc2coc(CN3CCN(c4ccccc4)CC3)cc2=O)c1 | inactive
54 | CN1C(c2ccc(F)cc2)=CS/C1=C(/C#N)c1nnc2n1-c1ccccc1SC2 | inactive
55 | COc1ccc(-c2cc(C(=O)n3cnc4ccccc43)c3ccccc3n2)cc1 | inactive
56 | O=C(CSc1ncnc2sccc12)N1CCN(C(=O)c2cccs2)CC1 | inactive
57 | COc1ccc(CCN2C(=O)c3[nH]nc(-c4ccccc4O)c3C2c2ccc(C)cc2)cc1OC (configuration not stated) | 10 µM (active)
58 | O=C1NCC(Nc2ccccc2)C(=O)N1 (configuration not stated) | inactive
59 | Cc1cc(C)cc(NC(=O)NC2CCCCCCC2)c1 | inactive
60 | Cc1ccc(S(=O)(=O)N2CCCCC2)cc1C(=O)N(C)CC(=O)Nc1cccc(F)c1 | inactive
61 | Cc1cccc(Cn2c(SCCO)nc3c2c(=O)n(C)c(=O)n3C)c1 | inactive
62 | CCOC(=O)c1csc(CCNC(=O)c2oc3c(Cl)cc(C)cc3c2C)n1 | inactive
63 | CCOc1ccc(C(=O)Nc2cc(OC)ccc2OC)cc1 | inactive
64 | CCc1cccc(NC(=O)CCC(=O)O)c1 | inactive
65 | O=C(c1ccccc1)N1CCN(C(=O)c2cc3nc(-c4ccccc4)cc(C(F)(F)F)n3n2)CC1 | 11.2 µM (active)
66 | Cc1cccnc1CCNC(=O)C1CCC(=O)N(Cc2cccc(F)c2)C1 (configuration not stated) | inactive
67 | O=C(c1cn(-c2ccccc2)nc1-c1cc2ccccc2oc1=O)N1CCOCC1 | inactive
68 | Cc1c(C)n(Cc2ccc(Cl)cc2)c2ccc(C(=O)NCCc3ccc(S(N)(=O)=O)cc3)cc12 | inactive
69 | O=C(COC(=O)C1CCCO1)Nc1nc(-c2ccc(F)cc2)cs1 (configuration not stated) | inactive
70 | Cc1ccc(-n2c(SCC(=O)Nc3ncc(Cl)cc3Cl)nc3ccccc32)cc1 | 0.291 µM (active)
71 | CC/C(C)=N/Nc1nc2sc3c(c2c(=O)[nH]1)CC(C)(C)OC3 | 5.01 µM (active)
72 | O=C(CSc1nnc(-c2ccncc2)o1)Nc1cccc(Cl)c1 | inactive
73 | O=C(CN1C(=O)c2ccccc2S1(=O)=O)N1CCc2ccccc21 | 0.259 µM (active)
74 | CCCC(O)(c1ccccc1)C(c1ccccc1)c1ccccn1 (configuration not stated) | inactive
75 | Cc1ccc(OCC(=O)N/N=C\c2ccco2)c(C)c1 | inactive

Row | SMILES | Potency
76 | CCC(=O)c1cn(CCOc2ccccc2OC)c2ccccc12 | inactive
77 | Cc1ccc(C(=O)NC(C)c2ccccc2)cc1Br (configuration not stated) | 11.6 µM (active)
78 | O=C1c2ccccc2C(=O)C1C(=O)C1CC1 | inactive
79 | Cc1ccc(OCC(=O)N/N=C/c2ccncc2)cc1 | inactive
80 | CC(=O)Nc1ccc(NC(=O)CS(=O)(=O)c2cn(CC(=O)N3CCCCC3)c3ccccc23)cc1 | inactive
81 | CCOC(=O)C1CCN(C(=O)C2CCCN(S(=O)(=O)c3ccc(OC)c(Cl)c3)C2)CC1 (configuration not stated) | inactive
82 | COc1ccc(C2=Nc3cc(C)ccc3OC2)cc1 | 10 µM (active)
83 | Fc1ccccc1OCCCCn1cncn1 | inactive
84 | COCCn1cnnc1SCC(=O)Nc1cccc(S(=O)(=O)N2CCCCC2)c1 | inactive
85 | COc1cccc(CC(=NO)c2cccc(OC)c2)c1 | inactive
86 | COc1cccc(C(=O)OCc2cc(=O)oc3c(C)c(C)ccc23)c1OC | inactive
87 | CCc1cccc(C)c1NC(=S)N(CCCN1CCN(C)CC1)Cc1cccs1 | inactive
88 | O=C(C1CC(=O)N(C2CCCC2)C1)N1CCN(c2cccc(C(F)(F)F)c2)CC1 (configuration not stated) | inactive
89 | O=C(/C(=C/c1cccc(Cl)c1)c1nc2ccccc2[nH]1)c1ccccc1 | 10 µM (active)
90 | CCCCn1c(N)c(N(CCOC)C(=O)c2cccc(OCc3ccccc3)c2)c(=O)[nH]c1=O | inactive
91 | CCN(CC)c1ccc(/C=N/Nc2nc(C)cc(=O)[nH]2)cc1 | inactive
92 | CCCCN1CC(COc2ccccc2)Oc2cccc(F)c2S1(=O)=O (configuration not stated) | inactive
93 | CCN(CC)CCN(C(=O)c1ccc(S(=O)(=O)N2CCOCC2)cc1)c1nc2cc3c(cc2s1)OCCO3 | inactive
94 | Cc1cc(S(=O)(=O)Nc2ccc(C(=O)NCC(c3ccco3)N3CCCC3)cc2)ccc1F (configuration not stated) | inactive
95 | COc1ccc(C(=O)Nc2ccc(NC(=O)C(C)C)nc2)cc1 | inactive
96 | Cc1cc(C)cc(NC(=S)NCc2ccc(F)cc2)c1 | inactive
97 | O=C(c1cccs1)n1nc(NCc2ccccc2)nc1NCc1ccccc1 | 10 µM (active)
